NPSR antag = antagonists of human neuropeptide S receptor cAMP signaling; CHO-NPSR cells, cAMP TR-FRET, antagonist mode; Potency, µM (titrated, usually from 38.3 µM), most hits filed as inhibitors; actives 1% (n = 220,000); AID 1461; further: nearly all actives have a fitted effect of over 50% in size
Target sequence (Q6W5P4 whole entry, looked up): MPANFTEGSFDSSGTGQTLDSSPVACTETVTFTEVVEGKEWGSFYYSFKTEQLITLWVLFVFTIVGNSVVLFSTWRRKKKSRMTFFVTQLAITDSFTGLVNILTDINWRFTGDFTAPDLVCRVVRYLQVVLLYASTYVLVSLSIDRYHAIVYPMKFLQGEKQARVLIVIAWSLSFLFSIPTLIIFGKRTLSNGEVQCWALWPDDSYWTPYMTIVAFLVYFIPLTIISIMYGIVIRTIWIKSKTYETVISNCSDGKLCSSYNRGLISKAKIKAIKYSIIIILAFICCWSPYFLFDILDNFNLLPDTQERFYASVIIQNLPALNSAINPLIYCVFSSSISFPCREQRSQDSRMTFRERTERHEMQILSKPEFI
B2AR arrestin = beta2AR (human) beta-arrestin recruitment activity; P07550; beta-arrestin recruitment to beta2AR, cell-based reporter; Potency, µM (highest dose often 46.1 µM), usual class: activators; actives 0.02% (n = 330,000); AID 492947; further: nearly all actives have a fitted effect of over 65% in size
RORg inh = blocks mouse ROR gamma transcriptional activity | Drosophila S2 Gal4-RORgamma UAS-luciferase reporter, 20 h | Potency, µM (titrated, usually from 53.6 µM), usual class: inhibitors | actives 5.4% (n = 310,000) | AID 2551; further: nearly all actives have a fitted effect of over 60% in size
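Stable Schneider cell line, Gal4 DNA-binding domain fused to ROR gamma, UAS-luciferase. Cmpd 1 hr RT → CuSO4 700 uM final → 20 hr RT → luciferase reagent 10 min → luminescence.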
VP16 counter = Gal4-VP16 reporter inhibition counter-screen; Drosophila S2 Gal4-VP16 UAS-luciferase, luminescence, 20 h; Potency, µM (titrated, usually from 53.6 µM), actives largely listed as inhibitors; actives 3.5% (n = 310,000); AID 2546;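 further: Gal4-VP16 expression switched on by copper sulfate through the metallothionein promoter; nearly all actives have a fitted effect of over 50% in size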
Of the large screens only hits and unclear results are named; the others gave an inactive call. This is a sample that favours compounds with a hit; in the whole collection about 5.7% have one here. The call rests on the fitted dose curve; in most records, active means well fitted curve in the direction sought with a large enough effect; inconclusive means small, poorly fitted or top-dose-only effect, or another doubt; inactive means no such curve, though single readings can be large; an effect the other way counts as inactive or inconclusive.

CC(C)=CCC/C(C)=C/CO/N=C1/C[C@@H](O)[C@@H](O)[C@@H]2[C@@H]3C(=O)N(C4CCCCC4)C(=O)[C@H]3CC[C@@H]12	none (no result: NPSR antag, B2AR arrestin)
Cc1nn(Cc2ccc(F)cc2)c2sc(C(=O)Nc3ccccc3N3CCOCC3)cc12	none
CCCn1c(NC(=O)c2ccc(Cl)c(S(=O)(=O)N3CCCC3)c2)nc2ccccc21	NPSR antag inconclusive, RORg inh 1.6µM, VP16 counter 3.5µM
CCCCNCC(=O)Nc1sc(C)c(C)c1C(=O)OCC	RORg inh 12.6µM, VP16 counter inconclusive
CC(/C=N/Nc1nc2ccccc2[nH]1)=C\c1ccccc1	RORg inh 6.3µM, VP16 counter 7.1µM
O=C(Cc1ccccc1)Nc1nnc(-c2ccccc2)o1	RORg inh 1.1µM, VP16 counter 3.5µM (no result: NPSR antag)
CN1c2ccccc2C(=O)N2CCc3c([nH]c4ccccc34)C21 (stereo unspecified)	none (no result: NPSR antag, B2AR arrestin)
CC(c1ccccc1)n1c(-c2ccc(Cl)cc2)n[nH]c1=S (stereo unspecified)	RORg inh 5.6µM, VP16 counter 6.3µM (no result: NPSR antag)
S=C(NCc1ccncc1)NC1CCCC1	none
Cc1ccc(NC(=O)c2ccc(OC(=O)COc3ccc(Cl)cc3C)cc2)cc1	none
Cc1ccc(OCCn2nc3ccccc3n2)c(C)c1	RORg inh inconclusive
CCC1NC(=S)N(C2CCCCC2)C1=O (stereo unspecified)	RORg inh 11µM, VP16 counter inconclusive
O=C(CCS(=O)(=O)c1ccccc1)Nc1nncs1	none (no result: NPSR antag)
O=C(Nc1nc2ccccc2s1)C1c2ccccc2Oc2ccccc21	NPSR antag inconclusive, RORg inh 11.2µM, VP16 counter inconclusive
O=[N+]([O-])c1ccc(O)c(/C=N/NC(=S)Nc2ccc(Cl)cc2Cl)c1	RORg inh 2.5µM, VP16 counter 2.5µM
O=C(N/N=C/c1sc(=O)n(Cc2ccc(Br)cc2)c1Cl)c1ccco1	RORg inh 11.2µM, VP16 counter inconclusive (no result: NPSR antag)
Cc1ccc(Nc2nc(Nc3ccc(C)cc3)nc(SC3=NCCS3)n2)cc1	RORg inh 2.5µM, VP16 counter 5.6µM
COc1ccc(-c2nc3cnc(N4CCNCC4)nc3n(-c3ccccc3)c2=O)cc1	none (no result: NPSR antag, B2AR arrestin)
COc1cccc(-n2c(C)c3c(OC)cccc(=O)c3c2C)c1	RORg inh 6.3µM, VP16 counter inconclusive
O=C(CSc1nnc(-c2ccccc2)c(-c2ccccc2)n1)N1CCc2ccccc21	RORg inh 3.2µM
Cc1ccc(C(=O)NCCn2cc(SCC(=O)N3CCOCC3)c3ccccc32)cc1	RORg inh 13µM
COC(=O)c1ccccc1-c1ccc(/C=N/Nc2nc(N3CCCC3)nc(N3CCCC3)n2)o1	NPSR antag inconclusive, RORg inh inconclusive, VP16 counter inconclusive
CCOc1cc(NC(=S)NCC2CCCO2)c(OCC)cc1NC(=O)c1ccccc1C (stereo unspecified)	RORg inh 10µM, VP16 counter inconclusive
Cc1nn(-c2ccccc2)c2sc(C(=O)NC3CCCCC3)cc12	NPSR antag inconclusive
Cc1cccc(C(=O)NNC(=O)c2cccc(C)c2)c1	none
CCn1cc(C(=O)O)c(=O)c2cnc(N3CCN(C(=S)NC(=O)c4ccc(OC)cc4)CC3)nc21	none (no result: NPSR antag)
O=C(NCCN1CCCCC1)c1cc(Cl)ccc1Cl	none (no result: NPSR antag)
Cc1ccc(NC(=O)N[C@H](C(=O)O)C(C)C)c(C)c1	none
O=C(CN1CCC(NC(=O)c2ccccc2Cl)CC1)NCc1ccco1	none
CCc1ccc(OC)c(S(=O)(=O)Nc2ccc(Cc3ccncc3)cc2)c1	RORg inh inconclusive, VP16 counter 2.24µM (no result: NPSR antag)
CCC(C)c1ccc(NC(=S)NC2CCN(Cc3ccccc3)CC2)cc1 (stereo unspecified)	RORg inh 7.1µM, VP16 counter 7.1µM
Cc1cc(C2(c3cc(C)c(O)cc3C)OS(=O)(=O)c3ccccc32)c(C)cc1O	none (no result: NPSR antag, B2AR arrestin)
CCCNC(=O)C(=O)NCCC1=CCCCC1	none
COCOc1ccc(OC)cc1C(=O)/C=C/c1ccc(OC)c(Br)c1	none (no result: NPSR antag, B2AR arrestin)
O=C(N/N=C/c1ccc(-c2cccc(C(F)(F)F)c2)o1)c1ccccc1Br	RORg inh 11µM
Cc1ccc(C)c(-n2c(-c3cccnc3)n[nH]c2=S)c1	RORg inh 10µM
COc1ccc(-c2nc3cnc(N4CCN(C)CC4)nc3n(Cc3cccc(OC)c3)c2=O)cc1	none (no result: NPSR antag, B2AR arrestin)
Cc1nc([N+](=O)[O-])c(Br)n1CC(=O)c1ccc(Cl)cc1	NPSR antag inconclusive, RORg inh 10µM, VP16 counter inconclusive
CCC(C)(C)C(=O)O[C@@H]1C[C@@H](C)C=C2C=C[C@H](C)[C@H](CC[C@@H]3C[C@@H](O)CC(=O)O3)[C@H]21	VP16 counter inconclusive (no result: NPSR antag, B2AR arrestin)
CC(=O)C(Sc1nc(N2CCOCC2)nc(N2CCOCC2)n1)C(=O)Nc1ccccc1 (stereo unspecified)	RORg inh 0.89µM, VP16 counter inconclusive
O=[N+]([O-])c1ccc(N=Nc2ccc(O)cc2O)cc1	NPSR antag 10µM, RORg inh inconclusive, VP16 counter 0.63µM
CCOc1cc(NC(=S)Nc2ccccc2)c(OCC)cc1NC(=O)c1ccccc1	RORg inh 1.78µM, VP16 counter 10µM
Fc1ccc(CNC(=S)NC2CCCC2)cc1	RORg inh 8.9µM, VP16 counter inconclusive
COc1ccc(C(=O)NN2CCOCC2)cc1[N+](=O)[O-]	none (no result: NPSR antag)

Source: PubChem (National Center for Advancing Translational Sciences (NCATS))
